Results with a measured potency or affinity are listed apart. Inconclusive results are not listed. A number with no mark means an inactive call. The rule behind the calls is not given here.
Target: Cyclin-dependent kinase 5 activator 1 (Homo sapiens) + Cyclin-dependent kinase 5 (Homo sapiens) (UniProt Q15078+Q00535)
Assay: blockade of human CDK5 activity – biochemical, cherry-picked samples, set 2, dose response (AID 504545)
Details: CDK5/p35 kinase activity, biochemical plate reader; series mostly up to 30 µM; activity change, negative = inhibition: at the top concentration

Chain of Cyclin-dependent kinase 5 activator 1 (Homo sapiens) + Cyclin-dependent kinase 5 (Homo sapiens) (Q00535 whole entry, looked up): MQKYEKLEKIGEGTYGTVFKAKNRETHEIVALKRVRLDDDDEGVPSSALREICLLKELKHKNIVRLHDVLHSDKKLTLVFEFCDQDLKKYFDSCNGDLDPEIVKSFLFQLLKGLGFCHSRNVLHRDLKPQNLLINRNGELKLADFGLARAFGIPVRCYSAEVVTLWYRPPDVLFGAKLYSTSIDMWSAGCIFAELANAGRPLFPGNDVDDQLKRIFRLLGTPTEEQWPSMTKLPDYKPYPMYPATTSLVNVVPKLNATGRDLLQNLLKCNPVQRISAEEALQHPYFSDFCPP
Chain of Cyclin-dependent kinase 5 activator 1 (Homo sapiens) + Cyclin-dependent kinase 5 (Homo sapiens) (Q15078 whole entry, looked up): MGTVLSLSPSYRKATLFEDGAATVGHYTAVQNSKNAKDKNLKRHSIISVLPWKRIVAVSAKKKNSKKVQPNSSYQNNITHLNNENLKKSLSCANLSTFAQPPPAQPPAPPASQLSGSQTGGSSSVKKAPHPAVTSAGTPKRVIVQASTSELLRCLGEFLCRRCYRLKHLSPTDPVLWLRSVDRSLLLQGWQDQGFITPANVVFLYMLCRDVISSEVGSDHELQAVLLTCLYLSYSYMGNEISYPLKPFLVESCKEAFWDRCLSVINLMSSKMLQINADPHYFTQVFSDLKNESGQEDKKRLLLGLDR

Row | Structure (SMILES) | activity change, negative = inhibition
1 | COc1cc2c(ccc3c4cc(OC)c(OC)cc4c[n+](C)c23)cc1O | -2.52%
2 | Nc1ccc(CC2=NCCN2)cc1 | -11.6%
3 | Nc1ncnc2c1ccn2[C@@H]1O[C@H](CO)[C@@H](O)[C@H]1O | 1.79%
4 | NC(=O)c1c(Br)n(C2OC(CO)C(O)C2O)c2ncnc(N)c12 (centres undefined) | -11%

Source: PubChem BioAssay AID504545 (Broad Institute, 2011)
